Screens as filed in PubChem BioAssay.
Pf growth 48h: P. falciparum growth inhibition at 48 hours (one generation); AID 504832; Potency, µM (top dose mostly 28.7 µM), without a hit: top-dose activity change, negative = inhibition, usual class: inhibitors; actives 5.9% (n = 310,000); P. falciparum luciferase growth in erythrocytes, 48 h; further: on the % scale 0 is the no-effect control and ±100 the full control effect
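Cell-based growth assay: transgenic P. falciparum expressing firefly luciferase, cultured in red cells within RPMI 1640 containing 0.5% w/v Albumax, 24 mM bicarbonate and gentamycin. A drop in luciferase activity indicates inhibition.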
SARS PLP yeast: blocks SARS-CoV papain-like protease in a yeast assay. Potency, µM (highest dose often 32.9 µM), for the others: at the highest dose activity, positive = growth rescue, hits mostly activators. S. cerevisiae expressing SARS-CoV PLpro, growth rescue. actives 0.19% (n = 330,000); calls by dose curve; further: 0% is about no effect; nearly all actives have a fitted effect of over 55% in size
Pf growth 96h: inhibits malaria parasite growth, 96 h; Potency, µM (top dose mostly 28.7 µM), without a hit: at the highest dose activity change, negative = inhibition, actives largely listed as inhibitors; actives 6.9% (n = 320,000); P. falciparum luciferase reporter growth, 96 h; AID 504834; further: on the % scale 0 is the no-effect control and ±100 the full control effect
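Parasite growth measured via integrated firefly luciferase reporter in P. falciparum. Infected erythrocytes at 2% hematocrit, 0.05% parasitemia final were treated 96 hours at 37 C under 5% CO2, and luminescence was read.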
AMA1 RON2 block: disrupts binding of P. falciparum AMA1 to RON2; AID 720542; actives 0.2% (n = 360,000); AlphaScreen AMA1-biotinylated RON2 peptide binding; Potency, µM (highest dose often 58.2 µM), for inactives: at the top dose activity change, negative = inhibition, most hits filed as inhibitors;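 further: 0% = vehicle wells and -100% = peptide control; nearly all actives have a fitted effect of over 45% in size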
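AMA1 (3D7) with his tag at 25 nM final met compounds first, then biotinylated RON2 peptide at 25 nM; detection used donor plus acceptor beads, 10 µg/mL apiece, read by AlphaScreen after 30 min at room temperature.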
* marks the source's active call; other numbers are inactive results; u = inconclusive; x = not tested or not shown; [ ] = remark or other dose. An excerpt weighted towards active compounds, which were near 9.4% of everything screened. Unless noted, the call rests on the fitted dose curve; in most records, active means well fitted curve in the direction sought with a large enough effect; inconclusive means small, poorly fitted or top-dose-only effect, or another doubt; inactive means no such curve, though single readings can be large; an effect the other way counts as inactive or inconclusive. Potency means the concentration at half of the fitted maximal effect.

SMILES	Pf growth 48h	SARS PLP yeast	Pf growth 96h	AMA1 RON2 block
Cc1ccccc1N(CC(=O)NCc1ccco1)C(=O)CNS(=O)(=O)c1ccc(F)cc1	0.0%	1.6%	-19.0%	0.2%
Cc1ccc(C2NNC(=O)C2NC(=O)c2ccccc2)cc1 (centres undefined)	x	4.3%	86.6%	-7.6%
Cc1ccc2nc(SCC(=O)Nc3ccccc3N3CCOCC3)c(C#N)cc2c1	7.38µM*	5.5%	u	-9.5%
CC1=NN(C(C#N)c2ccccc2C)C(c2ccccc2)C1 (centres undefined)	8.4%	1.6%	0.0%	1.0%
CCCCNC(=O)C[C@@H]1C[C@@]2(C(=O)OC)CCCCC=C2N(Cc2ccco2)C1=O	x	x	x	-1.7%
COC(=O)CN1C(=S)N(Cc2ccccc2)C(=O)C1CC(=O)Nc1ccc(Br)cc1 (centres undefined)	14.7µM*	-29.7%	u	-4.6%
CCOC(=O)C1=C(C)OC(N)=C(C#N)C1c1cc2ccccc2nc1N1CCCCC1 (centres undefined)	-12.4%	-1.6%	1.31µM*	0.6%
COc1ccc(-c2cc(C(=O)Nc3c(Cl)cc(Cl)cc3Cl)c3ccccc3n2)cc1OC	13.1µM*	7.4%	u	-3.8%
O=C(Nc1ccccc1N1CCOCC1)c1cc(-c2ccncc2)nc2ccccc12	u	-7.8%	8.28µM*	-1.2%
CC(=O)Nc1ccc(-c2csc(NC(=O)c3ccc(C)o3)n2)cc1	x	-1.8%	9.28µM*	6.1%
C#CCOCCOCCOCCNc1nc(N2CCN(C(=O)CCCCCCCCCCNC(=O)[C@@H](CCSC)n3cc(CCO)nn3)CC2)nc(N2CCN(C(=O)CCCCCCCCCCNC(=O)[C@@H]([C@H](C)O)n3cc(C)nn3)CC2)n1	0.147µM*	9.2%	0.165µM*	-1.1%
O=C(Cn1cnc(S(=O)(=O)N2CCCC2)c1)Nc1ccc(OC(F)(F)F)cc1	9.3%	-0.2%	u	0.0%
C#CCOCCOCCOCCNc1nc(N2CCN(C(=O)[C@H]([C@@H](C)O)n3cc(CCCCN)nn3)CC2)nc(N2CCN(C(=O)[C@H](CCCCN)n3cc(CCCC)nn3)CC2)n1	u	-9.3%	56.9%	-1.3%
Cn1c(N/N=C/c2c[nH]c3ccccc23)nc2ccccc21	7.38µM*	2.6%	1.65µM*	u
C=CCn1c(SCc2ccc(Cl)cc2)nc2cc(C(=O)N3CCC(C(N)=O)CC3)ccc2c1=O	u	-2.8%	6.57µM*	-1.0%
COC(=O)CN1C(=S)N(c2ccc(Cl)cc2)C(=O)C1CC(=O)Nc1ccc(Cl)cc1 (centres undefined)	-5.2%	-4.3%	9.6%	-3.4%
CCN(C(=O)c1cnc(NC(C)C)cc1C(F)(F)F)c1ccc(Cl)cc1	u	-2.1%	11.7µM*	8.3%
COc1ccc(N2C(=O)NC3CC2(C)Oc2ccc(Cl)cc23)cc1OC (centres undefined)	u	-0.7%	x	-2.3%
CCOC(=O)c1[nH]c2ccc(OCC)cc2c1NC(=O)CN1CCN(c2ccccn2)CC1	7.38µM*	-1.4%	4.65µM*	-6.4%
CCOc1ccc(S(=O)(=O)N2CCCCC2)cc1NC(=O)CN1C(=O)NC(CC)(c2ccccc2)C1=O (centres undefined)	4.65µM*	3.9%	11.7µM*	11.7%
Cc1ccccc1OCC(O)Cn1c(NCc2ccco2)nc2c1c(=O)n(C)c(=O)n2C (centres undefined)	14.7µM*	-0.2%	u	-6.1%
CCCNc1nc2ccccc2c(=O)[nH]1	-25.8%	1.8%	u	4.5%
COc1ccc(Cl)cc1S(=O)(=O)N1CCCC(C(=O)NCc2ccccc2)C1 (centres undefined)	-16.4%	0.3%	-11.9%	-6.2%
COC(=O)c1c(NC(C)=O)sc(C)c1C	-0.4%	0.2%	u	-6.1%
OC(CNC1CCCC1)COc1ccc(Cl)cc1 (centres undefined)	14.7µM*	-3.4%	-52.6%	-1.9%
SMILES	Pf growth 48h	SARS PLP yeast	Pf growth 96h	AMA1 RON2 block
COc1ccc(C(=O)OCC(=O)Nc2cc(C)on2)c(OC)c1OC	22.4%	1.7%	3.8%	-2.0%
COC(=O)/C(=N/Nc1ccccc1)N1CCCc2ccccc21	-10.9%	9.1%	10.4µM*	-6.4%
COCCn1c(=NC(=O)CCS(=O)(=O)c2ccccc2)sc2cc(C)ccc21	93.3%	-1.4%	u	-5.0%
O=C(Nc1cc(-c2ccccc2)cs1)c1ccco1	u	-0.4%	2.33µM*	-16.6%
O=c1cc(Nc2cccc(Br)c2)[nH]c(=O)[nH]1	-17.6%	1.0%	11.7µM*	5.5%
COc1ccc(CC(=O)N2CCc3cc(OC)c(OC)cc3C2)cc1	6.0%	-0.7%	-2.3%	-0.6%
c1coc(-c2nnc(-c3ccco3)nn2)c1	u	-9.4%	6.57µM*	15.8µM*
COC(=O)C1=C(C)N(Cc2ccccc2)C(=NCc2cccc(Cl)c2)N[C@H]1c1ccccc1	4.5%	-9.3%	u	-7.7%
Cc1ccccc1-c1nc(CS(=O)(=O)CC(=O)NCCCN2CC(C)CC(C)C2)c(C)o1 (centres undefined)	u	-2.7%	75.0%	-5.2%
Cc1cc(C)n(-c2ccc(Cl)c(C(=O)Nc3cc(C(F)(F)F)ccc3Cl)n2)n1	10.3%	20.8%	10.2%	15.8%
COc1ccc(N(CC(=O)Nc2ccccc2C(=O)N2CCOCC2)S(=O)(=O)c2ccc(F)cc2)cc1	-1.2%	15.1%	10.4µM*	-3.2%
O=S(=O)(Cc1cc(NCc2ccccc2)nc(-c2ccccn2)n1)c1ccccc1	u	5.5%	8.28µM*	54.9%
Cc1ccc([C@@H]2CC=C(C(=O)O)[C@H](c3ccccc3F)N2S(=O)(=O)c2ccccc2C)cc1	x	-1.5%	x	-10.0%
O=C(O)c1ccc(-c2ccc(/C=C3\NC(=O)N(Cc4ccc(Cl)cc4)C3=O)o2)cc1Cl	14.7µM*	-0.2%	-4.1%	-19.7%
CCOc1ccc(N(C)S(=O)(=O)c2ccc(C)c(C(=O)Nc3nnc(C4CC4)s3)c2)cc1	4.15µM*	3.1%	u	-9.3%
CC1(C)CC(N2CCCC2)=CC(=[N+]2CCCCCC2)C1	u	1.8%	-19.8%	11.8%
O=C(CSc1nc2ccccc2c(=O)n1-c1ccccc1)N1CCc2ccccc2C1	u	-23.6%	2.62µM*	4.4%
CC(C)N1CCN(CCCc2ccccc2)CC1CCO (centres undefined)	-8.2%	0.9%	13.1µM*	12.7%
COc1ccc(-c2cn3ccccc3n2)cc1[N+](=O)[O-]	146.5%	-36.5%	161.7%	-11.0%
Cc1oc2c(CN3CCCC(C)C3)c(O)ccc2c(=O)c1-c1ccccc1 (centres undefined)	6.57µM*	-1.0%	8.28µM*	5.0%
COc1cc(CCC(=O)N2CCN(S(=O)(=O)c3ccc(C)c(C)c3)CC2)cc(OC)c1OC	u	-5.0%	4.65µM*	34.7%
O=C(c1ccc(N2CCCCC2)c([N+](=O)[O-])c1)N1CCOCC1	12.4%	2.6%	u	-0.4%
Cc1cccc(C(=O)NCc2nnc(SCC(=O)NC3CCCC3)n2C)c1	18.1%	0.4%	7.1%	0.6%
O=C(Nc1ccccc1)/C(=C/c1ccccc1)c1ccccc1	14.7µM*	-12.0%	4.15µM*	32.0%
CC(C)C(C(=O)NC1CCCC1)N1CCC(O)(c2ccc(Cl)cc2)CC1 (centres undefined)	x	x	x	23.7%
CN(C)CCCN(C(=O)C1=COCCO1)c1nc2ccc(Br)cc2s1	u	-6.3%	u	-5.9%
O=C(O)CNC(=O)C(c1ccccc1)c1ccccc1	13.1µM*	0.7%	-22.7%	-16.2%
CC(=O)N1CCSc2ccc(S(=O)(=O)Nc3ccccc3C)cc21	u	1.3%	u	-1.3%
COc1cc(/C=C/C(=O)N2CCC=CC2=O)cc(OC)c1OC	9.28µM*	x	u	-12.5%
